Measured values: PubChem BioAssay AID1565 (Sanford-Burnham Center for Chemical Genomics, 2009)
The campaign covered roughly 290,000 compounds. About 3,200 (1.1%) were called active. What follows is part of a selection rich in actives, with near analogues and random picks from the rest. Values without a mark were called inactive. Rule as the data show it: active = inhibition above about 60%; inactive = the rest.

biological target: Phosphoethanolamine/phosphocholine phosphatase (Homo sapiens) (UniProt Q8TCT1); assay: PubChem AID 1565; details: recombinant PHOSPHO1, absorbance phosphatase assay; at 13.3 µM; stronger effect = higher value
Sequence (Q8TCT1 whole entry, looked up): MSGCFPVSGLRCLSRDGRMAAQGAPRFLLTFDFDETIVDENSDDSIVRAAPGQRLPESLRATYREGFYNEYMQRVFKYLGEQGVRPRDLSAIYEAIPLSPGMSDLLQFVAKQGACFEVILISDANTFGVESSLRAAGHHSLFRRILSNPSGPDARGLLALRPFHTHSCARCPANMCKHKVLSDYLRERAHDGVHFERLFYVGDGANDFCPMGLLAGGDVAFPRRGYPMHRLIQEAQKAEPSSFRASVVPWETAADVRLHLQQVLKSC

Structure (SMILES) | inhibition
C(=C\c1ccccc1)/CSc1nnc(-c2cccnc2)n1Cc1ccco1 | 70.5% (active)
COc1cc(/C=N/n2c(C)n[nH]c2=S)ccc1OCc1ccccc1 | 69.1% (active)
Cc1ccccc1N1CCN(C2CCCN(C(=O)c3cn4c(C)cccc4n3)C2)CC1 (stereo not drawn) | 22.3%
COc1ccc(N(C)C(=O)C2CCN(S(=O)(=O)c3cccc4nsnc34)CC2)cc1 | 6.8%
CCCCn1c(=S)[nH]c2cc(S(=O)(=O)N3CCCCC3)ccc21 | 99.7% (active)
CSc1nnc(-c2ccncc2)n1CCCN1CCCC1=O | 86.5% (active)
CS(=O)(=O)NCc1ccc(C(=O)NCc2ccccc2)cc1 | -10%
Cc1cc(=O)oc2c3c(cc(OCC(=O)NCc4ccccn4)c12)OC(C)(C)CC3 | 34.3%
CCOc1cc(C(=S)N2CCOCC2)ccc1OS(=O)(=O)c1ccc(Br)cc1 | 8.5%
CCOC(=O)c1c(N)sc(C(C)=O)c1C | 33%
Cc1ccc(-n2nc3c(=O)n(C(C)C(=O)NCc4ccc5c(c4)OCO5)nc(C)c3c2C)cc1 (stereo not drawn) | 18.3%
COc1cccc(NC(=O)CCc2nnc3ccc(N4CCC(C)CC4)nn23)c1 | -8.3%
Cc1ccc(C(=O)c2c(NC(=O)c3ccncc3)sc3c2CCCC3)cc1 | 9.7%
CCCCNC(=O)CSc1nnc(-c2ccco2)n1C | 4.7%
Cc1cc(CNC(=O)c2cccc([N+](=O)[O-])c2)c2ccccc2n1 | -3%
O=C(Nc1ccc(C(=O)NCc2ccccc2Cl)cc1)C1=CSCCO1 | 37.5%
COc1ccccc1C(=O)OCC(=O)NCCNC(=O)COC(=O)c1ccccc1OC | 70.6% (active)
Cc1ccc(N(C(=O)CNC(=O)c2ccco2)C(C(=O)NC2CCCC2)c2ccncc2)cc1 (stereo not drawn) | 43.5%
CCn1c(SCC(=O)c2ccc3ccccc3c2)nnc1-c1cccs1 | 17.7%
COc1ccc(Cc2nnc(SCC(=O)c3cccc([N+](=O)[O-])c3)n2C)cc1 | 76.3% (active)
O=C(c1ccc(CS(=O)(=O)c2ccccc2)o1)N1CCN(c2ccccc2)CC1 | 2.1%
O=C(CSc1nnc(-c2cnccn2)n1Cc1ccco1)c1ccc(Cl)c(Cl)c1 | 85.4% (active)
Cc1cc(C)nc(SCC(=O)c2ccc(Cl)cc2)n1 | 27%
O=C(CSc1nnc(-c2cccs2)n1Cc1ccco1)c1ccc2c(c1)OCO2 | -69.6%
CCOc1ccc(CN2CCC(n3nccc3NC(=O)C3CC3)CC2)cc1CO | 12.7%

Structure (SMILES) | inhibition
CCC(C)Sc1nnc(-c2c[nH]c3ccccc23)n1CCOC (stereo not drawn) | 61.5% (active)
COc1ccc(OC)c(C(=O)NC(CC(N)=O)c2ccc(N3CCC(N4CCCCC4)CC3)c([N+](=O)[O-])c2)c1 (stereo not drawn) | -18.6%
Cc1occc1C(=O)N/N=C/c1ccc(-c2cccc([N+](=O)[O-])c2)o1 | 40.3%
O=C(Cn1ncc2c3ccccc3n(Cc3ccccc3)c2c1=O)NCc1ccccn1 | -6.3%
CC(=O)N1c2ccc(S(=O)(=O)N3CCCC(C(=O)Nc4ccc(C)cc4C)C3)cc2CC1C (stereo not drawn) | 25.4%
Cc1cc(C)n2nc(C(=O)NC(C)(C)C)nc2n1 | 27%
O=C(Nc1ccc(C(=O)O)cc1)/C(=C\c1ccccc1)NC(=O)c1ccc(Br)cc1 | 25%
O=C(CCc1nnc2ccc(NCc3ccco3)nn12)Nc1cc(F)ccc1F | 19.9%
COc1ccc(Cl)cc1NC(=O)CN(C)C(=O)CCCc1c[nH]c2ccccc12 | 9.8%
CC1CC(C)CN(c2ccc(S(=O)(=O)N3CCOCC3)cc2)C1 (stereo not drawn) | 33.4%
CCN(c1cccc(C)c1)S(=O)(=O)c1ccc(-c2coc(C)n2)cc1 | -0.1%
Nc1ccc(-c2nnc(-c3ccc(-c4ccccc4)cc3)o2)cc1 | 71.5% (active)
CC(C)Oc1ccc(C(CC(=O)N2CCOCC2)C(C)C)cc1 (stereo not drawn) | 52.2%
COc1cccc(NC(=O)CCNS(=O)(=O)c2ccc3c(c2)oc(=O)n3C)c1 | 59.6%
Cc1ccc(C(=O)Oc2coc(CSc3nnc(NC(=O)c4cccs4)s3)cc2=O)cc1C | -10.5%
Cc1ccnc(NC(=O)C(C)N2C(=O)c3ccccc3C2=O)c1 (stereo not drawn) | 60% (active)
S=C(NCCc1ccccc1)Nc1ccccc1 | 22.6%
CCOC(=O)c1c(-n2cnnn2)sc(C)c1C | 98.7% (active)
S=c1[nH]nc2c3c4c(sc3ncn12)CCCC4 | 106% (active)
Cc1ccc(NC(=O)CCC(=O)N/N=C/c2ccco2)c(C)c1 | -4.9%
Cc1cnc(NC(=O)c2ccc(Cl)nc2)s1 | -16.6%
Cc1ccc(S(=O)(=O)Nc2nc3ccccc3nc2N2CCc3ccccc3C2)cc1 | 10.5%
COc1ccc(C2CC(=O)NC(=O)C2)cc1 | 22.9%
S=c1[nH]nc(-c2cccs2)n1/N=C/c1cn(-c2ccccc2)nc1-c1ccc(Cl)cc1 | -132%
N=c1c2c3c(sc2ncn1N)CCCC3 | 24.8%

Structure (SMILES) | inhibition
Cc1ccccc1CCNC(=O)C1CCC(=O)N(Cc2ccc(Cl)cc2)C1 (stereo not drawn) | 27%
N#Cc1ccc(C2N=C(c3ccccc3)NO2)cc1 (stereo not drawn) | 30.4%
CC(=O)c1cccc(NC(=O)CN2C(=O)c3cccnc3Oc3ccc(Cl)cc32)c1 | 18.3%
O=c1cc(Cl)c2ccccc2n1-c1ccccc1 | 19.9%
Cc1c(C(=O)NCC(c2ccco2)N2CCCC2)oc2ccc(Cl)cc12 (stereo not drawn) | 7%
Cc1ccc(OCc2n[nH]c(=S)n2-c2ccccc2)cc1 | 60.9% (active)
COc1ccc(OCc2nnc3n2N=C(c2ccccc2)C(CC(=O)O)S3)cc1 (stereo not drawn) | -69.6%
Cc1ccc(NC(=O)CN(C)C(=O)COC(=O)C(C)(C)Oc2ccc(Cl)cc2)cc1 | 14.5%
Cn1nccc1NS(=O)(=O)c1ccc(F)cc1 | 69.9% (active)
Cc1ccc2[nH]c(=O)c(CC(=O)O)c(-c3ccccc3)c2c1 | 7.8%
Cc1ccc(C(=O)N2CCC(n3nccc3NC(=O)Nc3cccc(F)c3)CC2)cn1 | 64% (active)
O=C(NCc1ccc(Cl)cc1)NCc1ccc(Cl)cc1 | 42.1%
COCCNC(=O)c1ccc2nc(Cc3ccc(OC)c(OC)c3)oc2c1 | -8.2%
Cc1ccc(-c2csc3nnc(SCC(=O)NCc4ccco4)n23)cc1 | 17.6%
Cc1cc(C)cc(NC(=O)NCc2ccccn2)c1 | 19%
CCOC(=O)CSc1nnc(-c2ccco2)n1C | -19.7%
CCOC(=O)c1cc(C(=O)Nc2ccc(S(=O)(=O)Nc3ccc(OC)cc3)cc2)nn1C | 28.7%
Cc1nc(NC(=O)c2ccc3c(c2)OCCO3)ccc1Br | 7.6%
NC(=O)C(Cc1ccccc1)NC(=O)C12CC3CC(CC(C3)C1)C2 (stereo not drawn) | 24.1%
Cc1nc(NC(=O)c2cccc(Cl)c2)sc1-c1csc(Nc2cccc(Cl)c2)n1 | 19.2%
COc1cc(C(=O)OC2CCOC2=O)c([N+](=O)[O-])cc1OC (stereo not drawn) | 32.3%
CCOc1ccccc1N1CCN(C(=O)c2ccc3[nH]c(C)c(C)c3c2)CC1 | 18.1%
O=c1[nH]c2ccc(S(=O)(=O)N3CCCC3)cc2[nH]1 | 39.1%
CCOc1ccc(C(C(=O)NCCOC)N(CCOC)C(=O)CCC(=O)Nc2ccccn2)cc1 (stereo not drawn) | 1.5%
COc1ccccc1C1/C(=C(/O)c2ccc(OC(C)C)cc2)C(=O)C(=O)N1c1cc(C)on1 (stereo not drawn) | -55.7%

Structure (SMILES) | inhibition
CCNC(=O)Nc1ccc(S(=O)(=O)Nc2cnc(C)nc2C)cc1 | 22%
CC(C)[C@@H]1COC(c2cccc(C3=N[C@H](C(C)C)CO3)c2)=N1 | -1.7%
CCOC(=O)N1CCN(C(c2cccnc2)c2ccc3cccnc3c2O)CC1 (stereo not drawn) | 96.9% (active)
C=CCn1c(SCC(=O)Nc2nc3ccccc3s2)nnc1-c1ccccc1O | -17.5%
COc1ccc(CNC(=O)C(NS(=O)(=O)c2cccc3nsnc23)C(C)C)cc1 (stereo not drawn) | 59.8%
CSc1ccc(CNC(=O)c2ccc(NC(=O)C3=CSCCO3)cc2)cc1 | 69% (active)
Cc1ccc(NC(=O)C2CCCN2S(=O)(=O)c2cccc3cccnc23)c(C)c1 (stereo not drawn) | 70.1% (active)
O=C(CCN1C(=O)C2C3CCC(C3)C2C1=O)Nc1ccc(Cl)cc1Cl (stereo not drawn) | 26.6%
CSc1ccc(S(=O)(=O)N2CCC(C(=O)NCCc3ccccc3)CC2)cc1 | 13.8%
CN1CCN(/N=C/c2ccc(-c3ccc([N+](=O)[O-])cc3)o2)CC1 | 17.9%
CCc1nc2cccnc2n1-c1ccc(C(=O)O)cc1 | 35.1%
COc1ccc(C2/C(=C(/O)c3ccccc3)C(=O)C(=O)N2C)c(OC)c1 (stereo not drawn) | -2.4%
COc1cc(C(=S)N2CCOCC2)ccc1O | 3.5%
COc1ccccc1CCCNC(=O)C1CCC(=O)N(CCN2CCOCC2)C1 (stereo not drawn) | 4.2%
O=C(C[C@H]1C(=O)N(c2ccc(F)c(F)c2)C[C@@H]1Cc1ccccc1)Nc1ccccc1 | -7.3%
CCc1ccc(NC(=O)CCNS(=O)(=O)c2cccs2)cc1 | 35.1%
C=CCn1c(-c2ccc3[nH]c(C)c(C)c3c2)n[nH]c1=S | 98.8% (active)
CSCc1nnc(NC(=O)c2ccc(S(=O)(=O)N3CCCCC3C)cc2)o1 (stereo not drawn) | 32.3%
CCOc1ccc(NC(=O)CCCCCN2C(=O)[C@@H]3Cc4ccccc4CN3C2=O)cc1 | 6.8%
CC1CCN(CC(=O)c2c[nH]c3ccccc23)CC1 | 47.6%
Cc1ncn(C23CC4CC(CC(O)(C4)C2)C3)n1 | 12.9%
CC(=O)N1CCC(C(=O)OCc2ccc(Cl)cc2)(c2ccccc2)CC1 | 40%
Cc1ccc2c(CSc3nncs3)cc(=O)oc2c1 | 76.1% (active)
